# The supplement of paper PMC10849652
# Targets with a hit are over-represented here; the source holds about 7,900 in all. About 0.6% of all pairs of compound and target were hits. Values without a mark were called inactive.
# Key:
# Experiment in all cases: log2 fold change, soluble protein after heating vs DMSO (PISA); higher = thermal stabilisation; K562 cells, 10 uM, 30 min; active = over 0.2 and 3.5 SD of the protein, either way, in both replicates (recomputed)
# IRAK-1-4 Inhibitor I = compound: C1COCCN1CCN2C3=CC=CC=C3N=C2NC(=O)C4=CC(=CC=C4)[N+](=O)[O-] [IRAK-1-4 Inhibitor I]
# How it was run: (§1)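 Quantification of soluble protein used TMTpro 16plex LC-MS/MS, with channel sums equalised. Samples were the supernatant after 21,000xg for 90 min of pooled aliquots from K562 cells (2×10^6 cells/mL) treated with 10 μM compound for 30 min, heated for 3 min over 48°C-58°C, and extracted in PBS with 0.5% NP-40 at 4°C. Values, from duplicates, describe thermal stability against control samples on a log2 fold-change scale.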
# ibrutinib = compound: C=CC(=O)N1CCC[C@@H](n2nc(-c3ccc(Oc4ccccc4)cc3)c3c(N)ncnc32)C1 [ibrutinib]
# How it was run: as §1
# [1] = compound: CC(=O)c1cnc2ccc(-c3cc(Cl)c(O)c(Cl)c3)nc2c1N[C@H]1CC[C@H](CN(C)C)CC1
# How it was run: as §1
# [2] = compound: CC(C)(O)CC(=O)NCCn1ccc2ncnc(Nc3ccc(Oc4cccc(C(F)(F)F)c4)c(Cl)c3)c21
# How it was run: as §1
# [3] = compound: CC(C)C1=C2N=C(C=C(N2N=C1)NCC3=CC=CC=C3)NCCCCCCN
# How it was run: as §1
# pinometostat = compound: CC(C)N(C[C@H]1O[C@@H](n2cnc3c(N)ncnc32)[C@H](O)[C@@H]1O)[C@H]1C[C@@H](CCc2nc3cc(C(C)(C)C)ccc3[nH]2)C1 [pinometostat]
# How it was run: as §1
# [4] = compound: CC1=C(C(CC(=O)N1)C2=CC=C(C=C2)C(F)(F)F)C(=O)NC3=C(C=C4C(=C3)C=NN4)F
# How it was run: as §1
# [5] = compound: CC1=C(C2=C(C=C1)C(=O)C3=CC=CC=C3N2CCCN)C
# How it was run: as §1
# [6] = compound: CC1=C(C=C(C=C1)NC(=O)C2=CC(=CC=C2)C(C)(C)C#N)NC3=CC4=C(C=C3)N=CN(C4=O)C
# How it was run: as §1
# [7] = compound: CC1=CC=C(C=C1)SC2=C3C=C(SC3=CN=C2)C(=O)N
# How it was run: as §1
# [8] = compound: CC1=NC(=CC=C1)C2=C(N=C(N2)C(C)(C)C)C3=CC4=NC=CN=C4C=C3
# How it was run: as §1
# Nexturastat A = compound: CCCCN(Cc1ccc(C(=O)NO)cc1)C(=O)Nc1ccccc1 [Nexturastat A]
# How it was run: as §1
# vemurafenib = compound: CCCS(=O)(=O)Nc1ccc(F)c(C(=O)c2c[nH]c3ncc(-c4ccc(Cl)cc4)cc23)c1F [vemurafenib]
# How it was run: as §1
# [9] = compound: CCCS(=O)(=O)Nc1ccc(F)c(C(=O)c2c[nH]c3ncc(Cl)cc23)c1F
# How it was run: as §1
# [10] = compound: CCCc1cc(C)[nH]c(=O)c1CNC(=O)c1cc(-c2ccnc(N3CCN(C)CC3)c2)cc2c1cnn2C(C)C
# How it was run: as §1
# givinostat = compound: CCN(CC)Cc1ccc2cc(COC(=O)Nc3ccc(C(=O)NO)cc3)ccc2c1 [givinostat]
# How it was run: as §1
# barasertib = compound: CCN(CCCOc1ccc2c(Nc3cc(CC(=O)Nc4cccc(F)c4)[nH]n3)ncnc2c1)CCOP(=O)(O)O [barasertib]
# How it was run: as §1
# ralimetinib = compound: CC(C)(C)Cn1c(N)nc2ccc(-c3[nH]c(C(C)(C)C)nc3-c3ccc(F)cc3)nc21 [ralimetinib]
# How it was run: as §1
# [11] = compound: CC(C)C[C@@H](C=O)NC(=O)[C@H](CC(C)C)NC(=O)[C@H](CC(C)C)NC(=O)OCc1ccccc1
# How it was run: as §1
# [12] = compound: CC1=C(C=C(C=C1)NC(=O)C2=CC(=CC=C2)N(C)C)NC(=O)C3=CC=C(C=C3)O
# How it was run: as §1
# UniProt O94806, sequence (O94806 whole entry, looked up): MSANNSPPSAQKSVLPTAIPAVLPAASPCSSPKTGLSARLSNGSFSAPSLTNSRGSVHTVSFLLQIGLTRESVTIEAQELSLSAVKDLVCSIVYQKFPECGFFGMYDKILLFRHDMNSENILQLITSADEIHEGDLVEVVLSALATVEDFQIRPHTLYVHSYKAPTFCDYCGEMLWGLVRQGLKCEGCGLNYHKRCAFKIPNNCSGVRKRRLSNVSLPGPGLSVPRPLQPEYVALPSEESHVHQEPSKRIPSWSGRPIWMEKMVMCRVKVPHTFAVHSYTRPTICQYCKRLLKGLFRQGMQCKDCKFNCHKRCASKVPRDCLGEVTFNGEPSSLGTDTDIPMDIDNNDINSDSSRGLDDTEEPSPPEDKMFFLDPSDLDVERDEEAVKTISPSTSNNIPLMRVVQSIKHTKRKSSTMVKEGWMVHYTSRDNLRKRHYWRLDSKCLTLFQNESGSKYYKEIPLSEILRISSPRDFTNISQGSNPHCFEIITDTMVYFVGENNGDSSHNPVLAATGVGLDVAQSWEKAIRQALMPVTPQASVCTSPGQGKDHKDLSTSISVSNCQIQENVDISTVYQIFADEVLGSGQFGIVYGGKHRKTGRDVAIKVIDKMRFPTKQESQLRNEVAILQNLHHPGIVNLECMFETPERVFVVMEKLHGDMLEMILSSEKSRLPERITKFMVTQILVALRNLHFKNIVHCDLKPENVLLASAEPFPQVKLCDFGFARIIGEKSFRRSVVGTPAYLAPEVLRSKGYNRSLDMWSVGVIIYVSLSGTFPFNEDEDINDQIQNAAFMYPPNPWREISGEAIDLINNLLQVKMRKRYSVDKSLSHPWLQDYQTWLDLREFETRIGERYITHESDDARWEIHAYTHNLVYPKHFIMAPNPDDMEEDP
# UniProt Q96RV3, sequence (Q96RV3 whole entry, looked up): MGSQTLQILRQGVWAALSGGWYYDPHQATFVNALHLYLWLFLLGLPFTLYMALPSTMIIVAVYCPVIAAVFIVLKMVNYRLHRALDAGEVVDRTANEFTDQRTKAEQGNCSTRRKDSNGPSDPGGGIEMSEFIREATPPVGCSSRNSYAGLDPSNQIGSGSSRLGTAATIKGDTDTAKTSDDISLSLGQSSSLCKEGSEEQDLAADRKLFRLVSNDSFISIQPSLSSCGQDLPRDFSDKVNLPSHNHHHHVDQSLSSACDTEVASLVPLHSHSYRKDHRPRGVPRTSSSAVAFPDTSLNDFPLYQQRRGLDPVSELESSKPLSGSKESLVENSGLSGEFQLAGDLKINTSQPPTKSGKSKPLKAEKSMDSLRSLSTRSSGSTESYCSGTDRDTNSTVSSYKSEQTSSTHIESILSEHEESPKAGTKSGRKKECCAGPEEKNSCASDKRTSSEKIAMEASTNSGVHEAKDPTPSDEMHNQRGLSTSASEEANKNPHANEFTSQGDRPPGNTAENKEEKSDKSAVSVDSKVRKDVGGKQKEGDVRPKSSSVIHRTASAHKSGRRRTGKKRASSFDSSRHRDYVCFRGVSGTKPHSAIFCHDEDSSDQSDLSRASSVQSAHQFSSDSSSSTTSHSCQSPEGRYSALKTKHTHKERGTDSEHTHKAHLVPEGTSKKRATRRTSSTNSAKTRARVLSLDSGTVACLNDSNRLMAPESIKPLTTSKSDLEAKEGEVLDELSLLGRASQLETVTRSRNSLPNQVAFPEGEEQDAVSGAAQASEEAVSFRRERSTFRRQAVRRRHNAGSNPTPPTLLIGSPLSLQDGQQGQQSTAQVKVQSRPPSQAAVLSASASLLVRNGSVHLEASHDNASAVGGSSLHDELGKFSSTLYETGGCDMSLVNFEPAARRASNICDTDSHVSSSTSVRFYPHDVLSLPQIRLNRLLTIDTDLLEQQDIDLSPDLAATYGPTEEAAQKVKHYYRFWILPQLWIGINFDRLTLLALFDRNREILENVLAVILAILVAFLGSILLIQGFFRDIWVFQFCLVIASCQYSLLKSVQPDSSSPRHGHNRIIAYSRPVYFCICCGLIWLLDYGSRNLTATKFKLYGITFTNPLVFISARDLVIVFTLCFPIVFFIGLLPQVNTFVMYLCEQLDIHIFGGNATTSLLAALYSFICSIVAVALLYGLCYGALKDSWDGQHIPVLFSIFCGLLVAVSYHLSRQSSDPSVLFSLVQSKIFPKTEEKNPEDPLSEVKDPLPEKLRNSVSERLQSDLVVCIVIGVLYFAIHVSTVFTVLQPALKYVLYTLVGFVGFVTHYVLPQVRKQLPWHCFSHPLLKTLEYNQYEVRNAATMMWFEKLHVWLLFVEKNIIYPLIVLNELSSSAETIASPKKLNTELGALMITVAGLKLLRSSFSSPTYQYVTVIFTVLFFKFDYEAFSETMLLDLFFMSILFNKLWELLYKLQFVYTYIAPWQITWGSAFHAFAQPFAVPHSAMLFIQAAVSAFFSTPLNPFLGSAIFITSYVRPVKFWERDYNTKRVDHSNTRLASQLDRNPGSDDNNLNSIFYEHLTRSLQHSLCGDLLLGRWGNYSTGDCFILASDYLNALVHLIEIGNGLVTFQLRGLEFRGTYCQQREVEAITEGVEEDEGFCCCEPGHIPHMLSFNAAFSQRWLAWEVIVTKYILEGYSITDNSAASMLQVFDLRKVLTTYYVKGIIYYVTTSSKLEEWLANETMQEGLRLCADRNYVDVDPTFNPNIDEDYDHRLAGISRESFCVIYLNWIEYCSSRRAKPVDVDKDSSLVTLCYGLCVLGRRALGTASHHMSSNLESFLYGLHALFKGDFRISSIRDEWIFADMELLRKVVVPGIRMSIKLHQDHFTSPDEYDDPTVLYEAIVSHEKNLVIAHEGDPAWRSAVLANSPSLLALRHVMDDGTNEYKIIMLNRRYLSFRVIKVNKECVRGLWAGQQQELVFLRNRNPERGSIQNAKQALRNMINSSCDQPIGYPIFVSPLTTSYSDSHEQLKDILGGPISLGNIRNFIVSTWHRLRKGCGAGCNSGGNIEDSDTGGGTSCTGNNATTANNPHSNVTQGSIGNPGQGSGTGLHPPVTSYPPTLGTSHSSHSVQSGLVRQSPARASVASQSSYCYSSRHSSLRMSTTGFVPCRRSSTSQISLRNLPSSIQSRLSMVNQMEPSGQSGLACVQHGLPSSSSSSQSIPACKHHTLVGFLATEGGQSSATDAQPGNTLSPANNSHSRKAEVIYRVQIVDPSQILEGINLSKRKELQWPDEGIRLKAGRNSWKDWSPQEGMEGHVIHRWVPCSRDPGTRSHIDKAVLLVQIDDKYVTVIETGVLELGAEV
# UniProt Q86YH6, sequence (Q86YH6 whole entry, looked up): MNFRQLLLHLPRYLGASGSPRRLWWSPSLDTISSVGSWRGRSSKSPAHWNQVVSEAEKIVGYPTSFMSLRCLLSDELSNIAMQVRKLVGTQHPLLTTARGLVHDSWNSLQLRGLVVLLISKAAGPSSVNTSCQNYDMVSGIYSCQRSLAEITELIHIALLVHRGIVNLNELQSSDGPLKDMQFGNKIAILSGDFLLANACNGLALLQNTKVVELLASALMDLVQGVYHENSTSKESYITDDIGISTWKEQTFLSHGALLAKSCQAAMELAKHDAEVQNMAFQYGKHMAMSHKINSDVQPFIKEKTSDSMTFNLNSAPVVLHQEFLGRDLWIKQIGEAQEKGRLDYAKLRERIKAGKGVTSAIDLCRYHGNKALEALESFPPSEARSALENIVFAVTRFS
# UniProt Q8IV08, sequence (Q8IV08 whole entry, looked up): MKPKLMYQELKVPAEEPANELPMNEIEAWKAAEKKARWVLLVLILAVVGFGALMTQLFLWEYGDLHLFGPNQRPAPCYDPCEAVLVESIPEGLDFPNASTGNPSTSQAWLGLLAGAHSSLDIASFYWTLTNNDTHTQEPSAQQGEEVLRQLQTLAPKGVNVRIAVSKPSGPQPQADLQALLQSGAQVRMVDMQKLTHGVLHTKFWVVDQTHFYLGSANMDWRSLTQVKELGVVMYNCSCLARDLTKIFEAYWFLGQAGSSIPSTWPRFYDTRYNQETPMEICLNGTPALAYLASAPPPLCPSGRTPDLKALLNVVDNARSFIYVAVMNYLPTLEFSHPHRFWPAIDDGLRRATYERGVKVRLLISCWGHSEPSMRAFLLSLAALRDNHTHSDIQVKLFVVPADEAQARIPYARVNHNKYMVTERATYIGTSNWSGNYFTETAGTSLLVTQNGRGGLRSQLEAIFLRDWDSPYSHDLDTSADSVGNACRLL
# UniProt Q86T03, sequence (Q86T03 whole entry, looked up): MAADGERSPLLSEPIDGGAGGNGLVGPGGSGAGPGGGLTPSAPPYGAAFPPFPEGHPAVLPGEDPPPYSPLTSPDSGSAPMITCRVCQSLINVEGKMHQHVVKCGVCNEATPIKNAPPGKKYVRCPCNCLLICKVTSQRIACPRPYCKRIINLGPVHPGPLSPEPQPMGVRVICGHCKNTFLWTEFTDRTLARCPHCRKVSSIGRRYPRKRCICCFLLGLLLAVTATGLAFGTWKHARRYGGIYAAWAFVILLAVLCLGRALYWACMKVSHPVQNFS
# UniProt Q13362, sequence (Q13362 whole entry, looked up): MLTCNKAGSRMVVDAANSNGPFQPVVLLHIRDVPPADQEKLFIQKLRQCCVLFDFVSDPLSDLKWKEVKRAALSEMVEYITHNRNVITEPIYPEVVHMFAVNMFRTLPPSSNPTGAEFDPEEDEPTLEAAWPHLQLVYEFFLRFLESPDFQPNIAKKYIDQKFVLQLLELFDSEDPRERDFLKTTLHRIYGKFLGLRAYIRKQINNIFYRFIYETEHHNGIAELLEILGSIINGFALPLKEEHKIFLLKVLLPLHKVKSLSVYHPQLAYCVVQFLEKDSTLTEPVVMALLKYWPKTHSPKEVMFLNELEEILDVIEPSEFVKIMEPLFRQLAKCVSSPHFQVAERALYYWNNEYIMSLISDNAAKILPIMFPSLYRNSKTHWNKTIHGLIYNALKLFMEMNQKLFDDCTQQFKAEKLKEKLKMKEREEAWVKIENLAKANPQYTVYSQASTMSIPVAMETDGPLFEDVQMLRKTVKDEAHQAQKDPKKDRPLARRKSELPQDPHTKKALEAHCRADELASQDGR
# UniProt Q6EEV4, sequence (Q6EEV4 whole entry, looked up): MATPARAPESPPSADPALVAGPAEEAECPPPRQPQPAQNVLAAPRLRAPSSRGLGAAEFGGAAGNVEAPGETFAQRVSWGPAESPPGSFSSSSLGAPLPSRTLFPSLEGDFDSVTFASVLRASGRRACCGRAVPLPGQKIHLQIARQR
Target,log2 fold change (IRAK-1-4 Inhibitor I),log2 fold change (ibrutinib),log2 fold change [1],log2 fold change [2],log2 fold change [3],log2 fold change (pinometostat),log2 fold change [4],log2 fold change [5],log2 fold change [6],log2 fold change [7],log2 fold change [8],log2 fold change (Nexturastat A),log2 fold change (vemurafenib),log2 fold change [9],log2 fold change [10],log2 fold change (givinostat),log2 fold change (barasertib),log2 fold change (ralimetinib),log2 fold change [11],log2 fold change [12]
POLR2M (UniProt Q6EEV4),-0.014,-0.075,-0.027,-0.091,0.128,0.005,0.139,0.209,0.091,-0.062,0.046,-0.403,0.017,-0.066,-0.073,-0.105,-0.055,–,–,–
PARP16 isoform 3 (UniProt Q8N5Y8),-0.036,-0.13,-0.003,0.032,-0.012,-0.097,-0.009,-0.027,0.066,0.298 (active),0,0.022,-0.06,0.132,-0.016,0.04,0.032,–,–,–
PRPF3 (UniProt O43395),-0.018,-0.038,-0.179,-0.055,-0.205,0,0,-0.2,0.05,0.038,0.117,-0.087,0.1,0.081,-0.005,0.086,0.028,-0.008,-0.001,-0.025
PARL (UniProt Q9H300),0.019,0.007,0.003,-0.003,-0.233 (active),-0.006,0.059,0.017,0,0.02,0.002,-0.098,-0.014,0.057,-0.036,0.068,-0.022,-0.022,0.005,0.025
PDSS2 (UniProt Q86YH6),0.1,0.074,0.058,-0.089,-0.085,-0.017,-0.438 (active),-0.022,-0.215,0.093,-0.083,-0.126,-0.03,0.244,–,-0.046,0.027,-0.059,0.054,0.017
PHLDB1 isoform 2 (UniProt Q86UU1),0.014,-0.055,-0.832 (active),-0.053,-0.018,-0.011,0.091,0.118,–,0.047,0.047,0.045,0.031,0.016,0.14,-0.012,0.117,0.005,0.016,0.01
PLD3 (UniProt Q8IV08),0.022,-0.031,-0.042,-0.022,-0.079,-0.005,0.003,-0.023,0.002,0.034,0.018,-0.081,-0.007,0.019,-0.028,-0.072,-0.013,-0.039,0.05,0.012
PEX11B (UniProt O96011),0.025,0.04,0.032,0.008,0.075,-0.031,0.055,0.012,0.06,0.321,-0.008,-0.076,0.08,0,0.029,0.008,-0.002,0.005,-0.058,-0.039
PIK3CD (UniProt O00329),0.005,-0.137,0.237,-0.391,0.104,-0.024,–,0.259,0.042,0.018,-0.04,-0.1,-0.051,-0.156,–,-0.013,0.096,0.032,0.116,0.079
PSMD6 (UniProt Q15008),-0.037,-0.036,0.081,0.05,0.038,0.047,0.028,0.012,-0.007,-0.045,-0.045,0.108,-0.055,-0.014,0.01,-0.034,-0.012,0.087,-0.221 (active),-0.004
PRKD3 (UniProt O94806),0.189,0.059,-2.06 (active),–,-0.129,0.266,–,–,0.096,–,-0.012,–,0.294,–,0.115,-0.008,0.086,-0.089,0.06,-0.052
PIP4P1 isoform 2 (UniProt Q86T03),-0.011,0.003,-0.002,-0.004,-0.329 (active),-0.031,0.131,-0.062,-0.018,-0.019,0.039,0.035,-0.198,-0.063,-0.002,-0.037,0.001,0.003,0.022,-0.001
PCBP2 (UniProt F8VRH0),0.118,0.057,-0.092,-0.263,0.123,0.022,0.089,-0.113,0.419,0.019,0.172,0.136,-0.235,0.123,-0.199,0.04,-0.201,–,–,–
PRKCE (UniProt Q02156),-0.02,-0.013,-0.468 (active),-0.026,-0.153,-0.051,-0.059,-0.009,0.041,-0.012,0.048,-0.242,0.077,0.085,-0.02,-0.393 (active),0.013,–,–,–
PPP2R5C isoform 2 (UniProt Q13362),-0.036,-0.038,–,–,-0.146,-0.017,–,–,–,–,0.022,–,–,–,-0.016,0.048,0.055,0.026,-0.095,-0.047
PSMB9 (UniProt P28065),0.091,0.511,0.031,-0.01,0.205,0.069,–,–,-0.137,-0.032,-0.342,-0.233,-0.08,-0.047,–,-0.179,0.12,–,–,–
PCNX1 (UniProt Q96RV3),–,0.008,–,0.005,–,–,0.015,0.143,–,-0.373,–,0.106,0.025,-0.58 (active),-0.035,–,0.026,–,–,–
PHRF1 (UniProt Q9P1Y6),–,–,–,–,0.718 (active),–,–,–,–,-0.034,–,–,–,-0.058,0.146,0.034,–,-0.144,0.119,-0.052
PUM1 (UniProt Q14671),0.101,–,-0.038,–,-0.226,0.073,–,0.139,–,–,-0.028,–,–,–,–,0.08,–,–,–,–
